From PubChem
Hits are enriched below; roughly 2.6% of the tested compounds scored in any of these assays.
A3A deaminase: APOBEC3A ssDNA deaminase inhibitors, primary screen, selectivity assay for APOBEC3G inhibitor project, biochemical, FAM/TAMRA oligo cleavage fluorescence | inhibition, % at 20 µM | recombinant A3A, FAM/TAMRA ssDNA deamination fluorescence | 0.41% of 330,000 active | DNA dC->dU-editing enzyme APOBEC-3A (Homo sapiens), P31941;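 active = at least 40% inhibition at 20 µM here, with at most 30% in a related deaminase screen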;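 note: plate controls were A3A with DMSO for no effect and wells lacking A3A enzyme for full effect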
Target sequence (P31941 whole entry, looked up): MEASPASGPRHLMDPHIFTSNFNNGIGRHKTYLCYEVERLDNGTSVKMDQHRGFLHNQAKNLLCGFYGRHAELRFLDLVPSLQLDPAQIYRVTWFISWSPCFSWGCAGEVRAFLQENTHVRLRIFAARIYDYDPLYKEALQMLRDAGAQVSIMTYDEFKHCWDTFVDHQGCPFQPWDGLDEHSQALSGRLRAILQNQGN
eIF4H inh: human eIF4H binding inhibitors, primary screen, translation initiation inhibitor project, biochemical, uHTS, fluorescence polarization | AID 2012, 2009 | inhibition, % at 35 µM | 0.94% of 290,000 active | eIF4H fluorescence polarization binding assay;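 note: calls also rest on retests at 20 µM and on dose response follow-up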
MLLE-PAM2 inh: inhibitors of PABP1 MLLE–PAM2 peptide binding, primary screen, biochemical, fluorescence polarization, FITC-PAM2, GST-MLLE | Polyadenylate-binding protein 1 (Homo sapiens), P11940 | inhibition, % at 20 µM | 0.36% of 360,000 active | AID 588489, 2011; in the data active = inhibition above about 35%, passing the limit was not always enough;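 note: plate controls were DMSO wells with GST-MLLE for no effect and wells lacking GST-MLLE protein for full effect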
PABP polyA inh: PABP poly(A) RNA binding inhibitors, primary screen, biochemical, fluorescence polarization, uHTS; Polyadenylate-binding protein 1 (Homo sapiens), P11940; calls only at 35 µM; 1% of 290,000 active;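 note: calls also rest on retests at 20 µM and on dose response follow-up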
APOBEC3G inh: APOBEC3G DNA deaminase inhibitors, primary screen, biochemical, fluorescence, single-stranded DNA substrate, uHTS. recombinant A3G, ssDNA deamination FAM/TAMRA fluorescence. DNA dC->dU-editing enzyme APOBEC-3G (Homo sapiens), Q9HC16. inhibition, % at 20 µM. 0.28% of 330,000 active;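 active = inhibition of at least 40% at 20 µM, with no more than 30% in the related APOBEC3A deaminase screen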;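 note: plate controls were DMSO wells with A3G for no effect and wells lacking A3G enzyme for full effect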
Target sequence (Q9HC16 whole entry, looked up): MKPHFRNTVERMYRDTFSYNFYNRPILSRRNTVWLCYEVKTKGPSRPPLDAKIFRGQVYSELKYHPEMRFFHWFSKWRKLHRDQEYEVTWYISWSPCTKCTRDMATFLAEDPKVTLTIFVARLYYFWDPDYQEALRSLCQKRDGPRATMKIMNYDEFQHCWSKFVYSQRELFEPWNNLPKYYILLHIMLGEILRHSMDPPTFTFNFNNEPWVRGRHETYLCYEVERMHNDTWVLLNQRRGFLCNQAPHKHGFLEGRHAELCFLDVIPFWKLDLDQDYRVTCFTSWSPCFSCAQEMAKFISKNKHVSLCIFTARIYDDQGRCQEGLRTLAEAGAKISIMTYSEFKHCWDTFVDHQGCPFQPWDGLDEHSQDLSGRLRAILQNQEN
PHOSPHO1 block: PubChem AID 1565 | Phosphoethanolamine/phosphocholine phosphatase (Homo sapiens), Q8TCT1 | recombinant PHOSPHO1, absorbance phosphatase assay | 1.1% of 290,000 active | inhibition, % at 13.3 µM; in the data active = inhibition above about 60%
The depositor's hits bear a star; i = inactive; ? = inconclusive; . = no result shown; + = active, no number. Unless noted, the rule behind the calls is not given here.

SMILES	A3A deaminase	eIF4H inh	MLLE-PAM2 inh	PABP polyA inh	APOBEC3G inh	PHOSPHO1 block
CC(=O)N1c2ccccc2C2CCCC[C@H]21 (stereo not given in full)	8	.	2	.	0	.
CCOc1ccc(N2CC(C(=O)Nc3nnc(C4CCCCC4)s3)CC2=O)cc1 (stereo not given)	-4	3	-20	i	-6	28
CS(=O)(=O)Nc1cccc(NC(=O)C2Cc3c(-c4ccco4)ccnc3O2)c1 (stereo not given)	.	.	-15	.	.	.
CCc1ccc(N(C(=O)c2snc(C(N)=O)c2N)C(C(=O)NC2CCCC2)c2ccncc2)cc1 (stereo not given)	-5	2	-5	i	-16	46
CC(C)Oc1ccc(F)cc1-c1cc(C(=O)N2CCc3ccccc3C2)[nH]n1	.	.	-6	.	.	.
Cc1nn(CCc2n[nH]c(=S)n2-c2ccc(F)cc2)c(C)c1[N+](=O)[O-]	-2	-11	-3	i	22	94*
CCOC(=O)C1=C(CSc2nc3c(cc2C#N)CN(C)CC3)OC(N)=C(C#N)C1c1ccc(Cl)cc1 (stereo not given)	-1	?	-8	?	0	67*
Cc1ccc(Nc2ccc(C(=O)O)cc2N)cc1	-5	-5	.	i	-3	13
CC(C)Cc1nnc(NC(=O)c2cc3c(s2)CCC3)s1	19	54*	-24	i	5	28
O=C(NC(=S)Nc1ccc(CN2CCOCC2)cc1)c1ccco1	-2	-2	29	i	-4	8
O=C(COc1ccc(C(=S)N2CCOCC2)cc1Cl)Nc1ccccc1Cl	-4	9	41*	i	25	45
CCN1C(=O)/C(=C/c2ccc(OC)c(OC)c2)N=C1SCC(=O)NCc1ccco1	-1	12	38*	i	-5	2
COc1ccc(-c2nnc(CSc3ncnc4sc5c(c34)CCC5)o2)cc1OC	.	53*	5	+	.	-8
OC(CN1CCCC1)Cn1ccc2ccccc21 (stereo not given)	-1	20	3	i	-4	.
O=C(NNC(=S)Nc1ccc(Br)cc1Cl)c1ccncc1	-3	16	47*	i	-5	-4
O=C(NC(=S)Nc1ccc(S(=O)(=O)Nc2nccs2)cc1)c1ccc(F)c(F)c1	-3	5	17	i	-5	-9
C[n+]1ccccc1/C=C/c1c(F)cccc1F	.	63	-106	+	.	-38
CCOc1ccc(CNC(=O)CS(=O)(=O)Cc2nc(-c3ccc(OC)cc3)oc2C)cc1	-4	-3	-11	i	-9	23
Cc1cccc(C)c1NC(=O)CSc1nc(C2CC2)nc2ccccc12	-2	0	1	i	-6	44
CC(C)(C)C(=O)NCc1ccc(C(=O)CSc2nnc(-c3ccncc3)n2C2CC2)s1	-2	.	-12	.	-5	.
Cc1cc(NC(=O)CC#N)n(-c2ccccc2)n1	-1	78*	8	i	-2	20
O=C(NC(=S)Nc1ccc(S(=O)(=O)Nc2nccs2)cc1)c1ccccc1	-1	-1	39*	i	-1	10
CC1(C)CC(=O)C2=C(C1)OC1=C(C2)C(=O)CC(C)(C)C1	0	-6	7	i	6	6
CC(C)Oc1ccc(S(=O)(=O)N2CCOCC2)cc1NC(=O)c1ccc(N2CCCC2=O)cc1	0	-6	-15	i	-4	58
CCCC[n+]1ccn(-c2nc3ccccc3nc2[N-]S(=O)(=O)c2cccs2)c1	-1	-8	-13	i	-5	77*
SMILES	A3A deaminase	eIF4H inh	MLLE-PAM2 inh	PABP polyA inh	APOBEC3G inh	PHOSPHO1 block
COCCn1c(=N)c(C(=O)NCc2ccco2)cc2c(=O)n3cc(C)ccc3nc21	6	107*	69*	i	6	-8
O=c1cc2c(=O)oc3cc(O)c(O)oc3c2c(O)c1O	.	92*	30	+	.	-23
CCOc1ccc(CN2C(=O)c3ccccc3C2=O)cc1C(=O)Nc1nnc(SCC)s1	1	-8	-10	i	-2	-17
Cc1ccc2nc3c(nc2c1C)CCCC3	-3	-8	12	i	-7	.
FC(F)Sc1ccc(N=C2NN=C(c3ccc4c(c3)OCCO4)CS2)cc1	-2	-2	-91	i	-6	64*
c1ccc(CSc2nc3ccccc3[nH]2)cc1	-6	8	-12	i	-6	13
O=C(CN1CCN(C(=O)CN2C(=O)NC3(CCCC3)C2=O)CC1)Nc1cccc(F)c1	8	.	-16	.	-5	.
CC(=O)Nc1ccc2[nH]c3ccccc3c2c1	-1	99*	-8	+	-2	11
Cc1ccc(-n2c(N)c(C(=O)N3CCCCC3)sc2=S)cc1	-2	5	21	i	37	76*
CCN1CCc2c(sc(NC(=O)c3cc4ccccc4cc3OC)c2C(N)=O)C1	-6	?	-77	i	-15	19
Cc1c(N2C(=O)c3ccc(Br)cc3C2=O)c(=O)n(-c2ccccc2)n1C	-1	-8	-5	i	0	34
COCCn1c(SCC(=O)Nc2ccc(F)cc2F)nc2c([nH]c3ccccc32)c1=O	1	6	-4	i	-3	29
O=C(c1ccc(F)cc1)N1CCCC(c2nc(-c3ccncc3)no2)C1 (stereo not given)	-3	.	4	.	-7	.
O=c1c2ccccc2c2ccccc2c(=O)n1Nc1ccccc1	.	.	-7	.	.	.
Cc1cccc(N2CCN(C(=O)c3ccc4nc(-c5ccco5)c(-c5ccco5)nc4c3)CC2C)c1 (stereo not given)	85	93*	12	+	64	-16
COc1ccc(CNC(=O)CN(c2cc(C)cc(C)c2)S(=O)(=O)c2c(C)[nH]c(=O)[nH]c2=O)cc1	-2	3	8	i	-4	64*
COc1cc(OC)cc(C(=O)Nc2cccc3c2CCCC3)c1	-7	8	2	i	-2	24
O=C(NC(=S)NCc1cccnc1)c1cc2ccccc2o1	5	-5	32	i	-6	0
CC(C(=O)O)N1C(=O)/C(=C/c2cccn2C)SC1=S (stereo not given)	.	93	-135	+	.	0
N#CC1=C(N)C(C#N)(C#N)[C@H](c2cccnc2)[C@H]2CN(C(=O)OCc3ccccc3)CC=C12	-4	31	26	i	-6	2
C=CCN(c1cccc(C(F)(F)F)c1)S(=O)(=O)c1cccc(C(=O)OCC(=O)Nc2ccccc2)c1	0	-8	-2	i	-4	-8
COc1ccc2oc(=O)c(/C(C)=N/Nc3ccccc3)cc2c1	3	-9	9	i	-6	4
